# Data taken from PubChem BioAssay (NCI).
# This is part of a sample that, as a whole, favours compounds with a hit. Of some 83,000 tested, about 20% had one in any assay.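 How to read the values: 0–100, growth inhibition (40 = 60% inhibited); 0, no net growth; -100 to 0, cell death (-40 = 40% of starting cells died; -100 = all dead).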 Values without a mark were called inactive. Calls of active or inactive are those of the source. The calls were made as follows: active = growth percent below 10; inactive = the rest.
# Test system: MDA-MB-468 breast
# Test: NCI-60 one-dose screen, 48 h (100 = growth as untreated, 0 = no growth, -100 = all killed)
# Details: 10 µM unless noted
row,SMILES,growth
1,O=C1C(=O)c2ccccc2C(O)=C1CCCc1ccc(Oc2ccccc2)cc1,44.7%
2,Cc1noc(C)c1CSc1ccccc1C(=O)N1CCN(c2cccc(C(F)(F)F)c2)CC1,38.1%
3,COc1ccc(C(=O)c2cc(C)c(OC)c(C)c2)c(OC)c1O,20.4%
4,CN1CCN(C)c2cncc(Br)c2C1=O,106%
5,Cc1ccccc1-c1cc(-c2ccc(Br)s2)[nH]c(=O)c1C#N,96.4%
6,CCC([N+](=O)[O-])S(=O)(=O)c1ccc(C)cc1 (stereo not given),91.3%
7,Nc1nnc2cc(Cl)ccc2n1,101%
8,Cc1cc2c(C(C)C)c(O)c(O)c(C=NCCCCCCC(=O)O)c2c(O)c1-c1c(C)cc2c(C(C)C)c(O)c(O)c(C=NCCCCCCC(=O)O)c2c1O,30.4%
9,COc1ccc(C(C)C=O)cc1 (stereo not given),134%
10,Cc1cc(N2CCN(c3ccnc4cc(Cl)ccc34)CC2)nc(N2CCOCC2)n1,68.7%
11,O=C(CCCC(=O)Nc1ccc(Cn2nnc3cc(Cl)c(Cl)cc32)cc1)Nc1ccc(CN2N=NC3C=C(Cl)C(Cl)=CC32)cc1 (stereo not given),59.1%
12,CCCCCn1c(=N)n(CC(O)COc2cccc(C)c2)c2ccccc21 (stereo not given),-3.97% (active)
13,O=C1/C=C/[C@@H](O)[C@@H]2C[C@@H](O)C[C@H]2/C=C/CCC[C@@H](O)CCO1,-17% (active)
14,O=C1c2cc(S(=O)(=O)O)ccc2C(=O)c2c1cccc2[N+](=O)[O-],114%
15,COc1ccc(/C=C/C(=O)c2ccc(Oc3ncnc4ccccc34)cc2)cc1OC,28.4%
16,CCCCCCCCCCCCCCCCN(CC)CC,-85.3% (active)
17,CCOc1cccnc1/C=N/NC(N)=S,52.7%
18,Cc1cc(Cl)nc(Nc2ccccc2)n1,105%
19,COc1ccc(-c2nc(/C=N/Nc3cc(C)nc4ccc(Cl)cc34)c(C)o2)cc1,-73.7% (active)
20,O=C1Nc2ccccc2/C1=C/c1ccc(OCC(=O)c2ccccc2)cc1,94.6%

row,SMILES,growth
1,CN1CCN(c2ccc(Nc3nc(NCCNS(=O)(=O)c4ccc(Cl)cc4)c4sccc4n3)cc2)CC1,93%
2,CC(c1ccccc1)N(C)C (stereo not given),86%
3,O=S(=O)(Nc1ccc(Cl)c(F)c1)c1ccc(-c2cnc(C3CC3)o2)cc1,-25.4% (active)
4,COc1ccc(Cn2c(SC)nc(=O)n(Cc3ccc(Cl)cc3)c2=O)cc1,107%
5,COC(=O)c1c2c(c[n+]([O-])c1C)C(=O)C=C(NCc1ccccc1)C2=O,-74.9% (active)
6,CSc1nc(NCCN2CCOCC2)c(C#N)c(-c2cccc([N+](=O)[O-])c2)n1,113%
7,C=C1C(=O)O[C@H]2[C@H]1CC/C(Cn1cc(-c3ccc(N)cc3)nn1)=C\CC[C@@]1(C)O[C@@H]21,-44.8% (active)
8,Clc1cc(Cl)c2nc(-c3ccc(-c4ccc(/C=N/NC5=NCCN5)cc4)s3)cn2c1,103%
9,C#CC(=O)Nc1cccc(Nc2nc3c(c(NCc4ccccc4)n2)CCCC3)c1,-54.7% (active)
10,C=C1C(=O)O[C@@H]2C3C(=C(C)CC[C@@H]12)CC1O[C@]13C (stereo not given in full),19.3% [6.75 µM]
11,Cc1nc2ccccc2c(N)c1-c1cc(C)c2c(C)nc3ccccc3c2n1,-94.8% (active)
12,COc1cccc(-c2nn(-c3ccccc3)cc2-c2ccnc(NCCCNS(=O)(=O)c3ccccc3)c2)c1,8.98% (active)
13,C/C(=C(\c1ccc(OCCN2CCCCCC2)cc1)c1ccc(OC(=O)c2ccccc2)cc1)c1ccc(Cl)cc1,45.5%
14,O=C(/C=C/c1cccc([N+](=O)[O-])c1)c1ccc(Nc2nc(N3CCCCC3)nc(N3CCCCC3)n2)cc1,121%
15,Cc1ccccc1CC(N)C(=O)O (stereo not given),117%
16,CCN(CC)CCOc1ccccc1-n1c(C)ccc1-c1ccccc1,85.1%
17,N/C(=N\C(N)=N\c1nc2ccccc2s1)c1ccc2ccccc2c1,109%
18,CC/C(=C(/c1ccc(Cl)cc1)c1ccc(OCCN2CCCC2)cc1)c1ccc(OC)cc1,46.5%
19,Nc1c(C(=O)Nc2ccccc2Cl)sc2nc3c(cc12)C(O)CCC3 (stereo not given),25.7%
20,COc1ccc(-c2cc(-c3cc(-c4ccc(OC)cc4)nc(N)n3)nc(N)n2)cc1,104%
